Compounds with a hit are over-represented: about 7.4% of the library has one in this group of screens.
Rab9 prom act – qHTS Assay for Rab9 Promoter Activators. Huh7 Rab9 promoter-luciferase reporter, luminescence, 24 h. Potency, µM (titrated, usually from 9.22 µM), inactives show top-dose activation, negative = inhibition, hits mostly activators. 320,000 tested, 2.8% active; note: % of control where 0% means no effect; nearly all actives have a fitted effect of over 60% in size
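Luminescence from Amplite-detected luciferase (10 minutes, ambient) reports Rab9 promoter activation. Before that, stable Rab9-luciferase Huh7 cells (1500/well, reduced-serum OP-MEM I plus 10% FBS) were exposed to compound for 24 hours at 37C.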
FLuc modulator – qHTS profiling assay for firefly luciferase inhibitor/activator using purifed enzyme and Km concentrations of substrates (counterscreen for miR-21 project); Potency, µM (highest dose often 57.5 µM), inactives show at the highest dose activity change, negative = inhibition, actives largely listed as inhibitors; 360,000 tested, 6.9% active; purified FLuc, Km substrates, luminescence inhibition; Luciferin 4-monooxygenase (Photinus pyralis), P08659;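 note: plate controls were vehicle for no effect and reference inhibitor for full effect; nearly all actives have a fitted effect of over 55% in size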
Target sequence (P08659 whole entry, looked up): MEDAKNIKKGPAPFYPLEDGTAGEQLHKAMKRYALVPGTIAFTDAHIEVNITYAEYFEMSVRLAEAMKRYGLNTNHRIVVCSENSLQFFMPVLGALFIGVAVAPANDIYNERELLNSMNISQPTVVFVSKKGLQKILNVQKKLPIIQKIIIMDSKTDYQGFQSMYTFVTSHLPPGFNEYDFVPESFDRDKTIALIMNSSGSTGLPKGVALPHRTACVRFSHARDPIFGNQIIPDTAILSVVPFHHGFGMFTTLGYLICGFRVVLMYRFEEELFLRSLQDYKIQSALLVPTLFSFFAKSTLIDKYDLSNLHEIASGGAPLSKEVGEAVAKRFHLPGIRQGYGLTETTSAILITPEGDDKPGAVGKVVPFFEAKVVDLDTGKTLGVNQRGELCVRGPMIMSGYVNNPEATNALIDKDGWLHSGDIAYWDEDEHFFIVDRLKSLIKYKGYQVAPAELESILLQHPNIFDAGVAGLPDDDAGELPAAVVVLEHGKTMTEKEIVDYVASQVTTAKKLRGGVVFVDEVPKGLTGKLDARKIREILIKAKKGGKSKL
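Biochemical qHTS of compounds, final roughly 60 µM downward over six points, against 10 nM purified firefly luciferase using Km concentrations of substrates (10 uM D-luciferin, 10 uM ATP) in Tris acetate pH 7.5 buffer; luminescence output.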
ELG1 genotox – qHTS screen for small molecules that induce genotoxicity in human embryonic kidney (HEK293T) cells expressing luciferase-tagged ELG1. Potency, µM (series often up to 46 µM), for the others: at the highest dose activity change, positive = activation, hits mostly activators. HEK293T ELG1-luciferase reporter, luminescence, 16 h. 330,000 tested, 1.3% active. AID 504466, 2011; note: % of control where 0% means no effect; nearly all actives have a fitted effect of over 60% in size
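Quantitative HTS format in 1536-well plates. HEK293T ELG1-luciferase reporter cells receive test compound and are incubated 16 hr at 37 °C, 5% CO2; ONE-Glo added, 30 min room temperature, then luminescence read.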
SMN2 splice up – qHTS Assay for Enhancers of SMN2 Splice Variant Expression; 210,000 tested, 2.8% active; HEK293 SMN2-luciferase splicing reporter, luminescence, 30-36 h; Potency, µM (highest dose often 46.1 µM), for inactives: top-dose activity change, positive = activation, usual class: activators; note: % of control where 0% means no effect; nearly all actives have a fitted effect of over 55% in size
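HEK293 cells carry an SMN2 […]–luciferase reporter in which exon 7 inclusion puts luciferase in frame. Cells were plated 10-12 h before compound addition, then incubated 30-36 h at 37C. ONE-Glo luminescence was read; sodium butyrate at 4.5 mM final served as control.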
NPC1 prom act – qHTS Assay for NPC1 Promoter Activators; Huh7 NPC1 promoter luciferase reporter, 24 h; Potency, µM (top dose mostly 9.22 µM), for the others: at the highest dose activation, actives largely listed as activators; 320,000 tested, 2.4% active; note: % of control where 0% means no effect; nearly all actives have a fitted effect of over 60% in size
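Quantitative HTS used a cell-based reporter: Huh7 cells stably bearing the NPC1 promoter upstream of luciferase were treated with compounds for 24 h, and promoter activation was read as luminescence.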
* = called active by the depositor; ? = inconclusive; . = no result given; [ ] = dose if it differs, or a comment. Calls come from the whole dose curve; as a rule, active = well fitted curve in the direction sought with a large enough effect; inconclusive = small, poorly fitted or top-dose-only effect, or another doubt; inactive = no such curve, though single readings can be large; an effect the other way counts as inactive or inconclusive. Potency is the fitted concentration of half-maximal effect.

SMILES | Rab9 prom act | FLuc modulator | ELG1 genotox | SMN2 splice up | NPC1 prom act
COc1cccc(NC(=O)CSc2nnc(NC(=O)C3CC3)s2)c1 | 2% | -19% | 0% | . | -2%
COc1cc(C(=S)N2CCOCC2)cc(OC)c1OC(=O)c1cccc(C)c1 | -3% | 10% | -9% | . | -3%
CCOC(=O)/C=C/CCCC=O | . | . | . | 10% | .
COc1ccc(-c2cc(C(=O)O)no2)cc1 | -3% | -3% | 1% | . | -4%
CC1CCC(NC(=O)c2ccc(NS(=O)(=O)c3ccc4[nH]c(=O)[nH]c4c3)cc2)CC1 (configuration not stated) | ? | ? | 18µM* | . | ?
Cc1cccc(-c2noc(-c3ccc(Cl)cc3[N+](=O)[O-])n2)c1 | 2.5µM* | 1.5µM* | ? | ? | 0.71µM*
CC1CCN(Cc2c(O)ccc3c(=O)c(Oc4ccccc4Cl)c(C(F)(F)F)oc23)CC1 | . | 1% | . | -1% | .
COc1ccc(-c2c(C)nn(-c3ccccc3)c2N)cc1OC | 0% | 5% | 18% | ? | -4%
COc1ccc2c(c1)C(=O)/C(=C/C=C/c1ccccc1)CC2 | ? | 9.5µM* | 5% | 11µM* | ?
CC1CN(C(=O)c2cccc(COc3ccc(Br)cc3)c2)CC(C)O1 (configuration not stated) | 3.5µM* | 4.8µM* | ? | 4µM* | 1.6µM*
O=C(OCC(=O)N1CCN(C(=O)c2ccco2)CC1)c1ccc(Cl)nc1 | . | . | 0% | . | .
COc1cccc(OCc2cc(C(=O)N3CCN(C)C(c4ccccc4)C3)no2)c1 (configuration not stated) | ? | 27µM* | 7% | . | 26%
Cc1cc2c(s1)c1c(C)nn(Cc3ccccc3F)c(=O)c1n2C | 1% | 1% | . | . | 1%
Cc1c(C(=O)Nc2ccc3c(c2)OCCO3)cnn1C | ? | 11µM* | 3.7µM* | . | ?
CC(C)[C@@H]1CC[C@@H](C)C[C@@H]1P(=O)(c1ccccc1)c1ccccc1 | -4%[46.1 µM] | . | . | . | -8%[46.1 µM]
CCOc1ccc(/C=C2\N=C(c3cccs3)OC2=O)cc1OC | 2% | -24% | -1% | 26% | -1%
Cc1ccc(-n2nc(C)c(NC(=O)CCl)c2C)cc1 | -34% | -2% | -7% | -35% | -11%
CC(C)(C)CC(=O)Nc1cccc(-c2cn3cccnc3n2)c1 | 2.5µM* | 11µM* | ? | 11µM* | ?
Cc1cccc(NC(=O)c2oc3ccccc3c2NC(=O)c2cc(=O)c3ccc(C)cc3o2)c1 | . | -1% | . | 7% | .
COc1cccc(-c2nnc(-c3ccc(C(F)(F)F)cc3)o2)c1OC | ? | 7.6µM* | ? | 18µM* | 26%
O=C(Nc1nnc(S(=O)(=O)N2CCN(c3ccc(F)cc3)CC2)s1)c1ccccc1 | ? | ? | 9% | . | ?
COc1ccccc1NC(=O)Nc1ccc2c(c1)nc(C)n2C | 0.56µM* | 1.5µM* | ? | 13µM* | 0.63µM*
CN(C)c1ccc(CNc2ncc(Br)cc2Br)cc1 | 7% | 19µM* | 11% | 17% | 19%
O=C(Nc1nccs1)c1cccnc1Cl | -4% | -2% | 2% | . | 1%
CCOc1ccc(-c2cccc(NS(=O)(=O)c3ccc(Cl)s3)c2)nn1 | . | 15µM* | . | . | .
SMILES | Rab9 prom act | FLuc modulator | ELG1 genotox | SMN2 splice up | NPC1 prom act
Cn1cccc1C(=O)C(=O)Nc1cccc(Cl)c1Cl | 22% | 2.4µM* | ? | 25µM* | 5%
COc1cccc(/C=C/C(=O)OCC(=O)NCCCc2ccccc2)c1OC | . | . | 3% | . | .
O=C(CC1C(=O)N(c2ccc(F)cc2)C(=O)N1Cc1ccc2c(c1)OCO2)Nc1ccc(F)cc1 (configuration not stated) | . | -4% | . | 2% | .
Cc1ccc(S(=O)Cc2ccc(C(=O)NC3CCCCCC3)o2)cc1 (configuration not stated) | . | 6% | . | 12% | .
O=C(O)c1ccc(-c2nc(-c3ccc(Cl)c(Cl)c3)cs2)cc1 | ? | 13µM* | 0% | 129% | 3.2µM*
Cc1coc(C)c1C(=O)Nc1ccc2ccccc2c1 | 2.8µM* | 11µM* | ? | . | 3.5µM*
O=C1c2ccccc2C(=O)N1c1cccc(-c2nc3ccccc3o2)c1 | -4% | 0% | -1% | -19% | 3%
O=C(CCCl)N1CCN(c2nc(-c3ccccc3)cs2)CC1 | ? | 15µM* | 14% | . | ?
COc1cccc(-c2nc(CS(=O)(=O)c3ccccc3)no2)c1 | 3.2µM* | 12µM* | ? | 11µM* | 2.8µM*
CCOc1ccc(C(=O)/C=C/Nc2ccc(S(=O)(=O)Nc3onc(C)c3C)cc2)cc1 | 14% | 15µM* | ? | ? | -1%
Cc1nnc(SCc2nc3ccccc3s2)n1N | -29% | 9.5µM* | 13µM* | . | 11%
CCN1C(=O)/C(=C/C=C2\C=CN(CC)c3ccccc32)SC1=S | 3.2µM* | ? | ? | 9% | ?
COc1ccc(Cl)cc1-c1nc(-c2ccncc2)no1 | 18% | 1% | ? | 28µM* | 29%
Cc1ccc(NC(=O)Nc2nnc(N3CCCC3)s2)cc1C | . | -18% | . | . | .
O=C1CC(c2ccc3c(c2)OCO3)Sc2nc3ccccc3n21 (configuration not stated) | 18% | 1.5µM* | ? | ? | 4µM*
COc1ccc(C(=O)/C=C(\C)Nc2ccc(NC(C)=O)cc2)cc1 | 2.8µM* | ? | 4% | -17% | ?
O=C(O)c1ccc(-c2nnc(-c3ccccc3)o2)cc1 | ? | 5.4µM* | ? | . | 0.32µM*
COc1ccc(Br)cc1/C=N/Nc1cccc(C(=O)O)c1 | 1.6µM* | 21µM* | ? | 11µM* | 3.2µM*
CCn1cnc2cc(NCc3nc4ccccc4n3Cc3ccccc3)ccc21 | 2.8µM* | 5.4µM* | ? | ? | 3.5µM*
CCCCNc1nc(C)nc2c1nc(-c1ccccc1)n2CC1CCN(C)CC1 | . | . | . | -16% | .
CCOc1ccc(OCC)c(NC(=O)c2ccc(-c3ccccc3)s2)c1 | . | 3% | . | 4% | .
CCn1c(-c2ccccn2)nc2cc(S(=O)(=O)N(C)C)ccc21 | 27% | 21µM* | 8% | . | 18%
CCS(=O)(=O)Nc1cc(-c2cn3ccc(C)cc3n2)ccc1C | . | 12µM* | . | ? | .
COc1cccc(C(=O)Nc2cc(Cl)c(O)c(Cl)c2)c1 | 12% | 15µM* | 8% | . | ?
O=C1c2ccccc2C(=O)C1c1ccccn1 | 1.4µM* | 11µM* | ? | . | 2.5µM*
CC1=C(C(=O)Nc2cccnc2)C(c2ccccc2Cl)n2nc(-c3ccccc3)nc2N1 (configuration not stated) | . | -2% | . | -6% | .
COc1ccccc1NS(=O)(=O)c1cccc(C(=O)NNC(=O)C(C)NC(=O)c2ccco2)c1 (configuration not stated) | . | . | -3% | . | .

Screening results as filed in PubChem BioAssay.
